Test results as given in PubChem BioAssay AID540259 (Broad Institute, 2011).
Potency and affinity values are given separately. Values without a mark were called inactive.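 The calls were made as follows: active = cell killing, meaning signal decrease, with fitted half-maximal dose at or below ten times the top valid tested dose; inconclusive = poor fit, or flat curve with 30 to 70% signal loss; inactive = the rest.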

test: HeLa cell cytotoxicity, dose response, cytotoxicity control for MITF activator project, CellTiter-Glo luminescence, cherry-pick samples (AID 540259); settings: HeLa viability, CellTiter-Glo ATP luminescence, 24 h; series mostly up to 35 µM; activity change, negative = cytotoxicity: at the top concentration;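 also: 0% = DMSO neutral control and -100% = mitoxantrone positive control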

Compound	activity change, negative = cytotoxicity
O=C(OCc1csc(-c2ccccc2)n1)c1ccc(O)cc1	23.3%
C#CCSc1nnc(-c2ccc(O)cc2)o1	13.9%
Cc1ccc(N2C(=O)S/C(=C/c3cn(C)c4ccccc34)C2=O)cc1	-2.79%
COc1cccc(/C=N/Nc2c(Cl)cncc2Cl)c1O	-9.53%
CN(C)S(=O)(=O)c1cccc(-c2nnc(-c3ccccc3)o2)c1	1.72%
CCN(CC)C(=O)CCc1nnc(Cc2cccc(C(F)(F)F)c2)o1	-0.229%
Oc1nc(Nc2ccccc2)sc1/C=C1\C=Nc2ccccc21	4.73%
O=C(NC1=NCCS1)c1ccc(Cl)s1	3.77%
O=c1[nH]c(COc2ccccc2)nc2ccccc12	8.05%
Cc1cc(NC(=O)c2ccc(Cl)cc2)no1	-10.9%
Cc1cccc(OCc2nc(-c3nonc3N)no2)c1C	-14.2%
C=CCSc1nncn1/N=C/c1ccc(OC)cc1	11.5%
CCCCC(=O)Nc1sc2c(c1C#N)CC(C)(C)OC2	4.44%
CC(=O)N(c1ccccc1)c1nnc(-c2cnc(C)cn2)s1	-1.1%
O=C(N/N=C/c1ccccc1C(F)(F)F)c1ccc(O)cc1	12.3%
